# Bioassay records from PubChem.
# KCNH2 3.1 block: inhibitors of human KCNH2 3.1 potassium channel isoform. U2OS KCNH2 3.1, thallium flux FluxOr; stronger effect = lower value. activity change, % (tested at about 1.8 µM). actives 0.95% (n = 340,000). AID 720553;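 active = maximum activity change below -70%; inconclusive = maximum activity change from -70% to -50%; inactive = maximum activity change above -50%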;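 also: thallium influx rate constant from kinetic fluorescence after stimulation buffer; % is scaled to controls: 0 for no effect and ±100 for the full control effect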
#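 Kinetic fluorescence (2 min after stimulation buffer) measures Tl+ influx through KCNH2 3.1 expressed by viral transduction in U2OS cells; the rate constant is normalized against DMSO controls serving as positive and negative references.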
# LDHA block: LDHA (human) enzyme inhibition; P00338; purified LDHA, NADH/diaphorase-resazurin fluorescence; stronger effect = lower value; activity change, % (values are at about 110 or 230 µM); actives 0.15% (n = 480,000); AID 1347041; in the data active = activity change below about -30%; inconclusive = mostly about -25% to -30%;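 also: plate controls were DMSO wells for no effect and wells without enzyme for full effect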
#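 Human LDH5 (2 nM) was incubated with 0.06 mM NADH and 0.2 mM pyruvate for 5 min at room temperature in Tris pH 7.4. Remaining NADH was coupled through diaphorase/resazurin, and resorufin fluorescence was read at 0 and 20 min.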
# hERG WT inh: blocks the wildtype human KCNH2 potassium channel; Q12809; U2OS, BacMam KCNH2, thallium flux FluxOr; stronger effect = lower value; activity change, % at 1.84 µM; actives 0.37% (n = 340,000); AID 720551;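 active = maximum activity change below -70%; inconclusive = maximum activity change between -70% and -50%; inactive = maximum activity change above -50%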; also: % is scaled to controls: 0 for no effect and ±100 for the full control effect
#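 U2OS cells transduced with wild-type KCNH2 virus are loaded with FluxOr dye for 45 min, and thallium flux is measured in kinetic reads before and after stimulation buffer. Rate constants are normalized to DMSO controls.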
# ClpP mod: qHTS Assay for Activators of ClpP | purified B. subtilis ClpP, FRET peptide cleavage, 20 min | Potency, µM (series often up to 57.5 µM), for inactives: top-dose activity change, negative = active | actives 1.9% (n = 340,000); active = well fitted falling curve with a large enough effect; inconclusive = small, poorly fitted or top-dose-only effect; inactive = no such curve, though single readings can be large or run the other way; also: potency is read from the fitted curve at half-maximal effect; the source files actives as falling curves though it sought activators and does not explain the sign; nearly all actives have a fitted effect of over 65% in size
# Target sequence (P80244 whole entry, looked up): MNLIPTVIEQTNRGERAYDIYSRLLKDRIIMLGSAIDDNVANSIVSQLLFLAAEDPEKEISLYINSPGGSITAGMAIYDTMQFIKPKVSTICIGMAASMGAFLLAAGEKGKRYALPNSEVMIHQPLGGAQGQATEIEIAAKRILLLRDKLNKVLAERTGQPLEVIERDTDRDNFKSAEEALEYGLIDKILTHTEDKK
#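 Purified B. subtilis ClpP, 10 microg/mL final in Tris/HCl pH8 with KCl, BSA, glycerol and Tween-20, cleaved an Abz/nitrotyrosine-quenched decapeptide. Fluorescence (ex 320, em 430) was read at 0 and 20 min at room temperature. Delta was normalized to 5.8 microM ADEP and DMSO/no-enzyme controls.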
# Chronic BCR inh: blocks chronic active B-cell receptor signaling. Potency, µM (titrated, usually from 46.1 µM), without a hit: at the highest dose activity change, negative = inhibition, most hits filed as inhibitors. actives 0.05% (n = 340,000). ABC-DLBCL IkBa-CBG/CBR reporter, luminescence ratio, 4 h; active = well fitted inhibition curve with a large enough effect in the signal ratio, with a control signal flat, not every such curve was filed as active; inconclusive = small, poorly fitted or top-dose-only effect, or effect the other way, or a change in a side signal; the % refers to the signal ratio;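 also: potency is read from the fitted curve at half-maximal effect; plate controls were basal doxycycline-induced cells for no effect and cells given 10 µM MG132 for full effect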
#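 TMD8 human ABC-DLBCL cells with doxycycline-inducible IκBα–green luciferase fusion and unfused red luciferase, in 0.5% FBS medium; compounds up to 46 uM, 4 h at 37C. Green/red luminescence ratio, filter-overlap corrected, fitted to concentration-response curves.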
# ALOX12 inh: inhibitors of human 12S-lipoxygenase ALOX12; purified 12hLO, xylenol orange hydroperoxide absorbance; actives 1.1% (n = 580,000); Potency, µM (highest dose often 108 µM), inactives show at the top dose activity change, negative = inhibition, hits mostly inhibitors; active = well fitted inhibition curve with a large enough effect; inconclusive = small, poorly fitted or top-dose-only effect, or another doubt; inactive = no such curve, though single readings can be large or run the other way; also: potency is read from the fitted curve at half-maximal effect; % is scaled to controls: 0 for no effect and ±100 for the full control effect
#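 Hydroperoxide product was detected by ferrous iron/xylenol orange as the 573 to 405 nm absorbance ratio. Arachidonic acid at 40 uM (final) was turned over for 30 min at room temperature by 150 nM human 12hLO, pH 7.0 Hepes buffer, after 15 min compound preincubation.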
# * hit, by the source's call; i = inactive; ? = inconclusive; . = no result shown; ! = a repeat was not active; [ ] = remark or other dose. An excerpt weighted towards active compounds, which were near 3% of everything screened.
SMILES,KCNH2 3.1 block,LDHA block,hERG WT inh,ClpP mod,Chronic BCR inh,ALOX12 inh
Cc1ccccc1NC(=O)C1CCCN(c2cn[nH]c(=O)c2)C1 (stereo not given),.,.,.,.,.,22%
O=c1c2c(nc3cc(-c4ccccc4)[nH]n13)CCS2,2,0,-1,10µM*,?,-9%
O=C(Cn1c(-c2cccs2)cc2cc(F)ccc21)NCCc1ccc(Cl)cc1,.,-5,.,4%,.,-11%
Cc1cccc(C)c1NC(=O)N1CCN(S(C)(=O)=O)CC1,.,-1,.,.,.,9%
S=C(NCc1ccccc1)N1CCN(c2ccccc2)CC1,-74*,-10,0,.,0%,112%
Cc1nnc(SCc2cccc(Oc3ccccc3)c2)n1N,-6,-3,7,3.2µM*,1%,4%
Cc1ccc(CNc2nc3ccccc3nc2NS(=O)(=O)c2ccc(F)cc2)cc1,.,3,.,.,.,14%
COc1ccc(CN2CCCC(C(=O)c3ccc(Cl)cc3)C2)cc1Cn1cccn1 (stereo not given),-96*,0,-106*,0%,?,-7%
Cn1c(C(=O)NCCCN2CCN(c3ccccc3F)CC2)cc2c(=O)[nH]c3ccccc3c21,7,-13,7,32µM*,0%,-5%
Cc1ccnc(NC(c2ccccc2F)c2ccc3cccnc3c2O)c1 (stereo not given),.,-2,.,-4%,.,22µM*
Cc1nc2ccc(NC(=O)Cc3cccc(C(F)(F)F)c3)cc2s1,.,8,.,.,.,40µM*
Brc1ccc(CN2C3=NCCCN3c3ccccc32)cc1,-75*,-2,16,-1%,?,1%
CCC(C)C(C(=O)NCc1ccc(C(=O)OC)cc1)c1ccccc1 (stereo not given),.,9,.,.,.,-9%
COc1cc(CN2CCN(c3ncc(Cc4ccccc4)cn3)CC2)cc(OC)c1,.,.,.,.,.,-7%
O=C1CC(N2CCN(S(=O)(=O)c3ccccc3F)CC2)C(=O)N1c1ccccc1F (stereo not given),-2,-35*,15,0%,.,?
COc1ccc(NC(=O)C(CCSC)NC(=O)C2CCC(C)CC2)cc1OC (stereo not given),.,7,.,.,.,12%
O=C(NC1CCCCC1)c1cccc2c1C(=O)c1ccc(-c3ccc(OC(F)(F)F)cc3)cc1S2(=O)=O,-129*,-9,-9,-3%,-2%,6%
Cc1nn(CCc2nc(-c3ccc4ccccc4c3)cs2)c2[nH]c(=O)cc(C(F)(F)F)c12,.,0,.,.,.,?
C/C(=N/Nc1ccc(S(N)(=O)=O)cc1[N+](=O)[O-])c1ccc(C#N)cc1,.,2,.,.,.,63%
COc1ccc(C(=O)NC(=S)Nc2ccc3oc(=O)ccc3c2)cc1OC,-99*,-6,-3,3%,-2%,-25%
Cc1cc(=O)oc2cc(OCC(=O)N3CCCC(C)C3)ccc12 (stereo not given),3,-4,1,32µM*,0%,27%
COc1cccc(-c2nc(SCc3cc(=O)n4c5c(sc4n3)CCCC5)n[nH]2)c1,.,?,.,.,.,10%
Clc1cccc(Cc2c(-c3ccco3)nc3ccc(Br)cn23)c1,.,-4,.,-1%,.,11µM*
O=C(O)c1sc2cc(C(F)(F)F)cnc2c1-c1ccccc1,-8,0,-11,-5%,1%,?
NNc1ccccc1Br,.,1,.,.,.,8.9µM*
SMILES,KCNH2 3.1 block,LDHA block,hERG WT inh,ClpP mod,Chronic BCR inh,ALOX12 inh
CCOc1cnc(-c2ccc(OC)cc2)o1,-19,0,-7,25µM*,2%,95%
CNc1ncnc2sc(-c3ccccc3)cc12,-8,0,0,14µM*,7%,1%
CCOc1ccc(NC(=O)c2c(NCc3ccc(C)o3)sc3c2CCCCC3)cc1,.,5,.,0%,-7%,40µM*
CN(Cc1ccccc1)C(=O)[C@@]12CCCC[C@H]1N(C)C(=O)CC2,.,.,.,.,.,8%
CCc1ccc2nc(N3C(=O)C(O)=C(C(=O)c4ccco4)C3c3cccs3)sc2c1 (stereo not given),-1,1,6,-15%,?,.
COc1ccc(OC)c(C(=O)NC(CC(N)=O)c2ccc(NCC3CC3)c([N+](=O)[O-])c2)c1 (stereo not given),-121*,0,1,?,-9%,2%
O=C(O)Cc1cccc(OCCCN(Cc2cccc(C(F)(F)F)c2Cl)CC(c2ccccc2)c2ccccc2)c1,.,.,.,.,.,24µM*!
CNC(=O)CCc1nc(-c2ccccc2)c(-c2ccccc2)o1,.,-1,.,.,.,-1%
COc1cc2[nH]c(=O)n(CCC(=O)NCc3cccnc3)c(=O)c2cc1OC,3,1,-7,28µM*,3%,0%
COc1ccc(F)cc1C(=O)C1CCCN(Cc2cccn2-c2cccnc2)C1 (stereo not given),-19,-5,14,-5%,12%,7%
Cc1cc(C(=O)C(C)OC(=O)C2=NNC(=O)CC2)c(C)n1-c1ccc(OC(F)F)cc1 (stereo not given),-3,-8,-4,20µM*,15%,31%
CCCCn1c(=NC(=O)c2cccnc2)c(C(=O)OCC)cc2c(=O)n3ccccc3nc21,9,-1,7,?,17%,0%
COc1ccc(NC(=O)c2nc3ccccc3nc2N2CCOCC2)cc1,.,-19,.,.,.,26%
CN1CCN(c2ncncc2-c2cccnc2)CC1,.,.,.,.,.,-32%
CCC1c2ccc(C)n2CCN1C(=O)Nc1ccccc1C(=O)OC (stereo not given),-1,-4,3,35µM*,-3%,59%
COC(=O)c1sc(-c2ccccc2)cc1NC(C)=O,-13,-5,-4,-2%,1%,-9%
CCN(CC)CC1CCN(C(=O)c2cc3cccc([N+](=O)[O-])c3[nH]2)CC1,.,2,.,.,.,4%
Cc1ccc2cccc(SCC(=O)NCC#N)c2n1,0,2,-4,28µM*,-1%,-10%
COc1ccc(Sc2ccc(/C=C3\C(=O)NN(c4ccccc4)C3=O)o2)cc1,-3,-5,0,-1%,8%,28µM*
Cc1cccc(Cn2c(SCCN3CCCCC3)nc3c2c(=O)[nH]c(=O)n3C)c1,-81*,-6,-34,-2%,-1%,-24%
CN(C)CCNc1c([N+](=O)[O-])cnc2ccc(Br)cc12,.,-1,.,.,.,-29%
O=C(CCOc1ccccc1)OCC(=O)c1cc2ccccc2o1,6,-6,-8,1%,1%,-2%
N#C/C(=C/c1ccc(Br)s1)C(=O)NCCc1c[nH]c2ccccc12,-7,-7,-74*,-2%,?,-28%
CCCCn1nnnc1SCC(=O)NC1CCCCC1,-8,-1,-123*,.,1%,-2%
CC(C)CC1C(=O)N(Cc2cn(CCC3OCCCO3)nn2)CCS(=O)(=O)N1Cc1ccc(-c2ccncc2)cc1 (stereo not given),-157*,-4,-139*,-8%,.,?
